Reference: PubChem BioAssay AID441 (NMMLSC, 2006)
Screen size: about 24,000 compounds; about 70 (0.3%) were called active. The list comes from a sample in which actives are over-represented; it also holds similar structures and randomly drawn compounds. Unmarked numbers belong to inactive results. No stated cut-off is given here; in the data, active means inhibition above about 30%; inconclusive means no clear call, values can overlap the other calls; inactive means below that.

Biological target: N-formyl peptide receptor 2 (Homo sapiens) (UniProt P25090)
Test: small molecules displacing FPRL1 fluorescent ligand – cell-based, FPR counter-screen, flow cytometry, primary screen (AID 441);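 further: 0% = buffer alone and 100% = receptor blocker peptide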
Conditions: FPRL1-expressing cells, fluorescent ligand binding inhibition, stronger effect = higher value, concentration not given here

Chain of N-formyl peptide receptor 2 (Homo sapiens) (P25090 whole entry, looked up): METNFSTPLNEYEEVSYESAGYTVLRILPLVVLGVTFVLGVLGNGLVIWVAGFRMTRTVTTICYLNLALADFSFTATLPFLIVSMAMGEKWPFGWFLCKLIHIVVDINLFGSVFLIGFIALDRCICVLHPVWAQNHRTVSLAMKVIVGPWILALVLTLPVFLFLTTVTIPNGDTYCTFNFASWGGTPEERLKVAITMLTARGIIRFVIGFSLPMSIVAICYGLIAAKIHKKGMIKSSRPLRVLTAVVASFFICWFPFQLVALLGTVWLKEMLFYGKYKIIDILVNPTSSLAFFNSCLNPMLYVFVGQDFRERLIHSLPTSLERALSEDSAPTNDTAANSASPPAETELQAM

SMILES	inhibition
COC(=O)c1ccc(CN(c2ccccc2OC)S(=O)(=O)c2cccs2)o1	-4.4%
CN1C(=O)c2ccccc2C(C(=O)NCCCN2CCCC2)C1c1c[nH]c2ccccc12 (centres undefined)	-4.5%
Cc1cc(N2C(=O)C(=O)/C(=C(/O)c3ccc(Cl)cc3)C2c2cccc(Br)c2)no1 (centres undefined)	-2.5%
COC(=O)C1=C(C)Nc2ncnn2C1c1ccco1 (centres undefined)	0.6%
O=C(C1=C(O)C(=O)N(Cc2ccccc2)C1c1cccnc1)c1ccco1 (centres undefined)	1.3%
CCOC(=O)C1CCN(C(=O)Cc2c(C(=O)O)[nH]c3ccccc23)CC1	0.3%
Fc1ccccc1C(c1nnnn1Cc1ccc2c(c1)OCO2)N1CCN(Cc2ccccc2)CC1 (centres undefined)	10.3%
Cc1cc(C)c2c(n1)nn1c(N3CCN(c4cccc(Cl)c4)CC3)cc(C)nc21	1.1%
CCOC(=O)c1ccc(NC(=O)Cn2nnc(-c3ccc(C)cc3)n2)cc1	3.3%
CCCNC(=O)C1CC(=O)N(c2ccc(OCC(=O)Nc3cccc(C)c3C)cc2)C1 (centres undefined)	-4.6%
CC1CCC(NS(=O)(=O)c2ccc3c(c2)n(C)c(=O)c(=O)n3C)CC1 (centres undefined)	-4.7%
CC(NC(=O)COc1ccccc1)C(=O)NC1=NCCS1 (centres undefined)	5.2%
COc1ccc(CCNC(=O)c2ccc3c(c2)NC(=O)C(N2CCOCC2)S3)cc1OC (centres undefined)	0.3%
Cn1c(=O)cc(SCC(=O)N2CCN(C(=O)c3ccco3)CC2)c2ccccc21	-1.6%
Cc1ccc2cc3cc(C(=O)N4CCCCCC4)oc3nc2c1	3.2%
O=C1CC(c2ccccc2)CC(O)=C1C=NCCN1CCOCC1 (centres undefined)	1.2%
c1cc(-c2nn[nH]n2)ccc1CN1CCCCC1	-4.3%
COc1ccc(OC)c(NC(=O)CC(Cc2ccccc2OC)C(=O)O)c1 (centres undefined)	9.6%
C/C(=C(\C#N)C(=O)NCCCN1CCOCC1)N(C)C	-7.6%
COc1cccc(Nc2nnc(SCC(=O)N3CC(C)OC(C)C3)s2)c1 (centres undefined)	-0.3%
CCOc1ccc(NC(=O)CCS(=O)(=O)c2cccc3nsnc23)cc1	-3.1%
Cc1nc2ncnn2c(C)c1CCC(=O)N1CCN(C(=O)c2ccco2)CC1	-3.3%
Cc1nc2ccc(S(=O)(=O)NCC(=O)O)cc2s1	6.9%
Cc1cc(=O)n2nc(N3CCCC(C(=O)NCCC4=CCCCC4)C3)sc2n1 (centres undefined)	3%

SMILES	inhibition
COCCCN(C(=O)Cn1ncc2c(=O)oc3ccc(C)cc3c21)C(C)c1ccncc1 (centres undefined)	-4.1%
Cc1cccc(N2C(=O)SC(N(CC(=O)O)c3cccc(C)c3)C2=O)c1 (centres undefined)	0.6%
CCOc1nc(OCC)nc(-n2cc(-c3ccccc3)nn2)n1	3%
COc1cccc(CN2C(=O)CCC2(C)C(=O)NC2CCCCCC2)c1 (centres undefined)	7.7%
CCOc1ccc(-c2nnn(CC(=O)N3CCN(c4ccc(F)cc4)CC3)n2)cc1OCC	-1.6%
CCC1=C(C(=O)OC)C(c2cc(OC)ccc2OC)C(C#N)=C(N)O1 (centres undefined)	-1.1%
CC1=Nn2c(nnc2-c2ccccc2)SC1	4.7%
CCOc1cccc(/C(O)=C2/C(=O)C(=O)N(CCOC)C2c2ccncc2)c1 (centres undefined)	-3.8%
Cc1cccc(Nc2ccccc2C(=O)NCc2ccco2)c1C	34.3% (active)
CC(=O)Nc1cc(C(=O)O)ccc1S(=O)(=O)c1ccc(Cl)cc1	-2.1%
NC(=O)CCCC1=NS(=O)(=O)c2ccccc2N1	-3.9%
Cc1cccc(C2c3c(n(C)c(=O)n(C)c3=O)N=C3c4ccccc4C(=O)C32)c1 (centres undefined)	-4.5%
COc1cc(C2C(C(=O)Nc3ccc(F)cc3)=C(C)Nc3nc(CCCO)nn32)cc(OC)c1OC (centres undefined)	-2.7%
COC(=O)c1cn(C)c2ccc(S(=O)(=O)N3CC(C)CC(C)C3)cc2c1=O (centres undefined)	8.5%
COCCCN1C(=O)C(=O)/C(=C(/O)c2ccc3c(c2)CC(C)O3)C1c1cccnc1 (centres undefined)	28.3%
Clc1ccc(Cn2ncc3c(NCc4cccnc4)ncnc32)cc1	-5.1%
C[N+](C)(C)CCOP(=O)([O-])OC[C@H](O)CO	5.6%
Cc1cccc(NC(=O)CSc2nnc(NC(=O)CN3CCOCC3)s2)c1	8.7%
Cc1ccc(S(=O)(=O)N2C3C=CC(C3)C2C(=O)O)cc1 (centres undefined)	0.9%
CCCS(=O)(=O)N1CCC(C(=O)NCCCN(C)Cc2ccccc2)CC1	-2.9%
COc1ccc(NS(=O)(=O)c2ccc(NC(C)=O)cc2)cc1OC	6%
CCOc1ccc(OCC)c(NC(=O)C2CCN(S(=O)(=O)c3c(C)noc3C)CC2)c1	30.8% (active)
COc1ccc(C(=O)Nc2nncs2)c(OC)c1	0%
Cc1ncn(C23CC4CC(CC(O)(C4)C2)C3)n1	8.2%

SMILES	inhibition
O=C(CCN1C(=O)c2ccccc2C1=O)NCCN1CCOCC1	3.1%
O=C(CN1C(=O)CCS(=O)(=O)c2ccccc21)NCc1ccc(F)cc1	1.5%
CCOC(=O)Nc1ccccc1N1C(=O)c2ccccc2C1=O	-0.1%
Cc1cc(N2C(=O)C(=O)/C(=C(/O)c3ccccc3)C2c2cccc(Br)c2)no1 (centres undefined)	-8.1%
C/C(=N\O)C1(C)N(O)C(C)(C)C(c2ccc(Br)cc2)=[N+]1[O-] (centres undefined)	1.1%
CCN1CCN(Cc2c(O)ccc3c(=O)c(-c4ccc(OC)c(OC)c4)c(C(F)(F)F)oc23)CC1	-3.1%
Cc1cc(C)c(C#N)c(SCc2[nH]nc3c2C(c2ccccc2)C(C#N)=C(N)O3)n1 (centres undefined)	-9.6%
CCn1cc(C(=O)NC2CCCCCC2)c(=O)c2cc(S(=O)(=O)N3CCCCC3)ccc21	-5.2%
CC1Cc2nc(SCC(=O)Nc3ccccc3F)n(C)c(=O)c2S1 (centres undefined)	-4.6%
COc1ccc(C2/C(=C(/O)c3ccccc3)C(=O)C(=O)N2c2ncccn2)cc1OC (centres undefined)	-2.7%
Cc1cc(Nc2ccccc2)n(CCC#N)n1	9.1%
C/C(N)=C(\C#N)C(=O)NCCc1ccccn1	-4.6%
CCOC(=O)c1cc2cc(-c3c(C(=O)OCC)oc4cc(O)cc(O)c4c3=O)ccc2o1	1.4%
CCOc1ccccc1C1CC(c2ccccc2)Nc2nc(N)nn21 (centres undefined)	0.2%
O=C(c1ccccc1)c1cccn1CC(=O)N1CCN(c2ccc(F)cc2)CC1	14.7%
Cc1c(NC(=O)C(C)OC(=O)c2cc3c4ccccc4n(C)c3s2)c(=O)n(-c2ccccc2)n1C (centres undefined)	0.1%
CCOC(=O)c1[nH]c2c(c1C)C(=O)CC(c1ccc(N(C)C)cc1)C2 (centres undefined)	-0.6%
CC(C)C[C@H](NC(=O)Nc1cccc(C(F)(F)F)c1)C(=O)O	2.8%
Cc1ccccc1-n1nnc2c(=O)oc3ccccc3c21	-2.1%
COc1ccccc1C(=O)NCCn1cc(SCC(=O)NCc2ccco2)c2ccccc21	2.6%
CCOc1ccccc1NC(=O)c1cc(S(=O)(=O)N2CCC3(CC2)OCCO3)ccc1F	-14.8%
CCCS(=O)(=O)Nc1c(C(=O)O)[nH]c2ccccc12	2.1%
Cc1nc2ccccc2c2oc(C(=O)NCC3CCCO3)cc12 (centres undefined)	3.5%
O=C(COC(=O)C12CC3CC(CC(C3)C1)C2)NCc1ccco1	0.4%

SMILES	inhibition
COc1cccc(OCC(O)CN2CCN(CCO)CC2)c1 (centres undefined)	2.6%
O=c1c2ccccc2[nH]c(=S)n1CCN1CCC(=C(c2ccc(F)cc2)c2ccc(F)cc2)CC1	-11%
O=C(CCSCCc1ccccn1)Nc1nccs1	0.5%
CCn1ncc(Br)c1C(=O)Nc1cc(C)ccc1F	-0.1%
c1ccc(Cc2nn3c(Cn4cnc5ccccc54)nnc3s2)cc1	4.2%
O=C(Nc1ccccc1)N(Cc1cccnc1)Cc1ccco1	3.6%
CCCCN(CC)C(=O)CN(C)S(=O)(=O)c1cccc2nsnc12	1%
Cc1cccc(NC(=O)CN2CCCN(S(=O)(=O)c3ccc(Br)s3)CC2)c1	6.3%
CCOC(=O)c1cccc(NC(=O)CN(c2ccc(C)cc2)S(=O)(=O)c2c(C)noc2C)c1	-3%
CCOC(=O)C1C(=O)C=C(c2ccc(OC)cc2)CC1c1ccco1 (centres undefined)	-6.4%
O=C(NCc1ccco1)c1cccn2c(=O)c3cc(Br)ccc3nc12	-9.9%
CC1Cc2cc(/C(O)=C3\C(=O)C(=O)N(CCN4CCOCC4)C3c3ccccc3F)ccc2O1 (centres undefined)	30.8% (active)
CCN(CCCNC(=O)C1CCN(S(=O)(=O)c2cnc[nH]2)CC1)c1ccccc1	-1.3%
COC(=O)[C@H](C(C)C)n1c(C)c(C(C)=O)c(C(C)=O)c1C	31.1% (active)
O=C1NC2(CCCCC2)N=C1c1ccccc1	-5.4%
O=C1CC(c2cccc(F)c2)C2=C(CCCC2=O)N1 (centres undefined)	4.1%
CCOc1ccc(C(CC(=O)O)NC(=O)COc2ccccc2)cc1 (centres undefined)	0.6%
CCOC(=O)n1c(SCC(=O)N(CC)CC)nc2ccccc21	-1.8%
Cc1ccc(NC(=O)CN(C)S(=O)(=O)c2cnc[nH]2)cc1C	-2.5%
CC(C)Cc1cc(C(=O)Nc2cc(Br)ccc2O)no1	-1.4%
O=C(CC(NCCN1CCOCC1)C(=O)O)Nc1cccc(Cl)c1 (centres undefined)	4.9%
CC(=O)N(CC1CCCO1)C1(C(=O)NC2CCCC2)CCCCC1 (centres undefined)	4%
